Experimental data taken from PubChem BioAssay (NCATS).
Inconclusive results are not listed. Calls of active or inactive are those of the source. Unless noted, calls come from the whole dose curve; as a rule, active = well fitted curve in the direction sought with a large enough effect; inconclusive = small, poorly fitted or top-dose-only effect, or another doubt; inactive = no such curve, though single readings can be large; an effect the other way counts as inactive or inconclusive.

Legend:
[1] = Validation of Assay for Modulators of Lamin A Splicing (AID 1459; active = well fitted curve in the direction sought with a large enough effect in the signal ratio; the % refers to the signal ratio;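 note: cells exposed to compound for two days before reading; 0% is about no effect; ratio rise marks activators and ratio drop marks inhibitors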)
Outline: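 Dual-reporter HeLa S3 line (lamin A-EGFP minigene, DsRed2) treated with compounds 48 hrs, 0.5% DMSO final. Endpoint: EGFP/DsRed2 total intensity ratio from laser-scanning microplate cytometry.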

[2] = target: DNA repair nuclease/redox regulator APEX1 (Homo sapiens) (UniProt P27695); assay: qHTS Validation Assay for Inhibitors of the Human Apurinic/apyrimidinic Endonuclease 1 (APE1) (AID 1705;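 note: TAMRA fluorescence gain over two minutes as APE1 cuts a quenched THF abasic duplex; % is set by controls: 0 for no effect and ±100 for the full control effect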)
Outline: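 Substrate: 50 nM final fluorophore/quencher THF-abasic duplex. Enzyme preincubated with compounds 15 min, RT. Progress derived from fluorescence difference, third minus first kinetic read.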

[3] = target: Endonuclease 4 (Escherichia coli (strain K12)) (UniProt P0A6C1); assay: Counterscreen for APE1 Inhibitors: qHTS Validation Assay for Inhibitors of Endonuclease IV (AID 1708); note: % is set by controls: 0 for no effect and ±100 for the full control effect
Outline: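 qHTS concentration-response format; LOPAC1280 tested under APE1-screen conditions. 2 nM enzyme, 15 min compound preincubation at RT, then 50 nM TAMRA/BHQ-2 abasic substrate; kinetic fluorescence read, three reads at 60 s intervals.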

[4] = target: ATP-dependent DNA helicase Q1 (Homo sapiens) (UniProt P46063); assay: qHTS Validation Assay for Inhibitors of RecQ-Like Dna Helicase 1 (RECQ1) (AID 2353);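 note: plate controls were DMSO vehicle for no effect and enzyme-free control for full effect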
Outline: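 50 nM RECQ1T1 preincubated 15 min with compound in Tris pH 8.0 buffer with MgCl2, DTT, Tween-20 and 2.5 ug/ml poly(dI-dC); started with 200 nM TAMRA/BHQ-2 forked duplex and 2 mM ATP. Unwinding read as fluorescence (525/598 nm), two reads 2 h apart.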

[5] = Cytometric Cell-Based qHTS for Inhibitors of the mTORC1 Signaling Pathway in MEF (Tsc2-/-, p53-/-) Cells (AID 2660);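 note: Tsc2 and p53 null MEFs carrying empty vector with compound for 24 h; percent of cells above a phospho-rpS6 to PI ratio cutoff in each well; plate controls were DMSO for no effect and rapamycin for full effect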
Outline: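 Cells are plated, treated with compound for 24 hrs at 37 degree Celsius, then fixed, blocked and immunostained for phospho-rpS6 Ser235/236. Propidium iodide counterstain follows. Per-well % positive cells is derived from the PI-normalized phospho-S6 signal.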

[6] = High Content Imaging Cell-Based qHTS for Inhibitors of the mTORC1 Signaling Pathway in MEF (Tsc2-/-, p53-/-) Cells (AID 2666); settings: at 38.3 µM (top of the series);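 note: percent of cells scored positive for phospho-rpS6 Ser235/236 immunostaining by imaging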
Outline: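 Cells were plated, dosed with compound after 24 hrs, and incubated another 24 hrs at 37 degree Celsius. Fixed cells were immunostained for phospho-rpS6 Ser235/236 and counterstained, and the normalized signal was scored as % active cells against rapamycin and DMSO controls.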

[7] = High Content Imaging Cell-Based qHTS for Inhibitors of the mTORC1 Signaling Pathway in MEF Cells (AID 2667);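 note: Tsc2-/- p53-/- MEFs stably re-expressing wild-type Tsc2 exposed 24 h; plate controls were DMSO wells for no effect and rapamycin control wells for full effect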
Outline: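 Immunofluorescence for rpS6 phosphorylation in MEFs of Tsc2-/-, p53-/- background rescued with WT Tsc2. Compound exposure lasted 24 hrs. Inhibition was scored against rapamycin-treated control wells.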

[8] = Validation screen for small molecules that induce DNA re-replication in MCF 10A normal breast cells (AID 463097); note: 0% is about no effect; nearly all actives have a fitted effect of over 60% in size
Outline: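 Following 48 hr compound incubation (37 C, 5% CO2), MCF 10A cells receive Hoechst for 40 min at 37 C. Nuclei are then scanned (excitation 405 nm, emission 500-530 nm) for total fluorescence intensity.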

[9] = target: Ubiquitin carboxyl-terminal hydrolase 2 (Homo sapiens) (UniProt O75604); assay: qHTS Validation Assay for Inhibitors of Ubiquitin-specific Protease USP2a Using CHOP2 as the Reporter (AID 463106);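 note: plate controls were DMSO for no effect and full inhibition by NEM for full effect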
Outline: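 10nM USP2 core + cpd, 30min RT; add 25nM Ub-CHOP2/25nM substrate; 60min RT; FI 485/531nm. Buffer Tris pH 8.0, CaCl2, BME, CHAPS. Norm. to NEM = 100% inhibition; time-zero read flags fluorescent artifacts.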

[10] = target: Tumor susceptibility gene 101 protein (Homo sapiens) (UniProt Q99816); assay: qHTS Validation Assay for Iinhibitors of HIV-1 Budding by Blocking the Interaction of PTAP/TSG101 (AID 485342; calls by dose curve; note: 0% is about no effect)
Outline: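 Compound wells held the Tsg101 binding domain (10 uM) and a FITC-conjugated PTAP peptide (50 nM) in buffer at pH 7.5 containing 0.15 M NaCl and 0.01% Tween 20; polarization was recorded after 20 min, r.t.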

[11] = target: Beta-2 adrenergic receptor (Homo sapiens) (UniProt P07550); assay: qHTS validation assay of beta-arrestin-biased ligands of beta2-adrenergic receptor (AID 485366); note: 0% is about no effect
Outline: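 Values derive from curve-fitted %Activity of a luminescent beta-arrestin recruitment reporter; compounds tested up to 46 microM on Tango cells for 18 hr at 37 degrees C, 5% CO2.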

[12] = target: Thioredoxin reductase 1, cytoplasmic (Rattus norvegicus) (UniProt O89049); assay: qHTS Assay for Substrates of Mammalian Selenoprotein Thioredoxin Reductase 1 (TrxR1) (AID 488772);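 note: NADPH fluorescence in the first read after selenite addition and not the 8 min delta; 0% is about no effect; a drop in NADPH fluorescence below the no-compound background marks a TrxR1 substrate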
Outline: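 Quantitative HTS in Tris-HCl buffer at pH 7.5 with EDTA and Tween-20, using rat TrxR1, 400 uM NADPH and 400 uM selenite (final). A fall in initial NADPH fluorescence relative to background marked substrate behaviour.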

[13] = target: M-phase phosphoprotein 8 (Homo sapiens) (UniProt Q99549); assay: qHTS Validation Assay for Inhibitors for MPP8 Chromodomain Interactions with Methylated Histone Tails (AID 488949);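 note: 50 nM MPP8 with 50 nM peptide preformed then compounds added for 30 min; AlphaScreen signal from MPP8 chromodomain bound to biotinylated H3K9me3 peptide; top concentration of the series differs between compounds; % is set by controls: 0 for no effect and ±100 for the full control effect; nearly all actives have a fitted effect of over 55% in size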
Outline: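 Chemiluminescent proximity assay: histidine-tag capture via nickel acceptor beads, biotin peptide via streptavidin donor beads. Protein and peptide each at 50 nM, pH 7.4, with 30 min incubations at room temperature for complex formation, compound exposure and bead binding.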

[14] = target: Chromobox protein homolog 1 (Homo sapiens) (UniProt P83916); assay: qHTS Validation Assay for Inhibitors of HP1-beta Chromodomain Interactions with Methylated Histone Tails (AID 488953);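 note: loss of AlphaScreen luminescence from HP1-beta binding biotinylated H3K9me3 peptide; % is set by controls: 0 for no effect and ±100 for the full control effect; nearly all actives have a fitted effect of over 50% in size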
Outline: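 50 nM HP1-beta + 50 nM biotin-H3(1-18)K9me3, PBS pH 7.4, 0.01% Tween-20, 30 min RT; compound added, 30 min RT; AlphaScreen beads 10 ug/mL final, 30 min dark; luminescence read.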

[15] = target: Methanococcus maripaludis chaperonin (MmCpn) (UniProt Q6LX38); assay: High-Throughput Screening for Modulators of Cytosolic Chaperonin Activity: MmCpn Primary Screen (AID 488978); note: 0% is about no effect
Outline: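 HTRF readout (320 nm excitation, 590/665 nm emission) of ADP generated by 50 nM MmCpn hydrolysing 30 uM ATP during 10 min at 37C; compound preincubated 5 min RT.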

[16] = target: Transient receptor potential cation channel subfamily V member 1 (Homo sapiens) (UniProt Q8NER1); assay: HTS Assay for Compounds that Act as Enhancers of the Vanilloid Receptor 1 (AID 488979); note: 0% is about no effect
Outline: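 Calcium influx kinetics via Fluo-8 (480/520 nm) in TRPV1-expressing cells, 2000/well cultured overnight at 35.5C. Compound-alone read 3 min (agonist phase), followed by EC20 capsaicin challenge for 2 min (enhancer phase).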

[17] = target: Thyrotropin receptor (Homo sapiens) (UniProt P16473); assay: qHTS Assay for Antagonists of the Thyroid Stimulating Hormone Receptor (AID 488980); note: 0% is about no effect
Outline: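 Inhibition of TSH-stimulated cAMP accumulation was quantified by homogeneous time-resolved FRET in TSHR-transfected HEK293 cells. Agonist: TSH, 4 nM final (EC80).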

[18] = Validation screen for small molecules that induce genotoxicity in human embryonic kidney (HEK293T) cells expressing luciferase-tagged ELG1 (AID 493106); note: 0% is about no effect
Outline: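 Luminescence from an ELG1-luciferase fusion serves as the read-out, rising when genetic stress elevates ELG1 protein. HEK293T reporter cells (2,000 per well) received 23 nL compound, incubated 16 hr at 37 °C, then ONE-Glo for 30 min at room temperature.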

[19] = target: ATPase family AAA domain-containing protein 5 (Homo sapiens) (UniProt Q96QE3); assay: Validation screen for small molecules that inhibit ELG1-dependent DNA repair in human embryonic kidney (HEK293T) cells expressing luciferase-tagged ELG1 (AID 493107);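 note: cells co-treated with the DNA-damaging agent 5-fluorouridine alongside compound; % is set by controls: 0 for no effect and ±100 for the full control effect; inhibitors lower the ELG1-luciferase luminescence signal; nearly all actives have a fitted effect of over 70% in size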
Outline: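 Luminescence from ONE-Glo, developed 30 min at room temperature, served as read-out of ELG1-luciferase levels. Beforehand, reporter HEK293T cells received 5-fluorouridine plus test compound for 16 hr at 37 °C.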

[20] = target: Thyrotropin-releasing hormone receptor (Homo sapiens) (UniProt P34981); assay: qHTS for Small Molecule Agonists and Allosteric Enhancers of Human TRH Receptor: Validation Screen for Agonists (AID 493127;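 active = calcium activation more than 3 SD above the typical response in the agonist read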;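 note: intracellular calcium rise by fluo-8 fluorescence before TRH EC20 addition; 0% is about no effect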); settings: TRH receptor agonist cell assay; at 2 µM; stronger effect = higher value
Outline: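 Cells 2000/well, 10% FCS, 18 h 33.5C/5% CO2 → fluo-8 Ca dye, RT 30 min–1.5 h → FDSS baseline 10 × 1 s → compound added → 230 cycles (1 s/cycle) agonist mode. TRH controls.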

[21] = Nrf2 qHTS screen for inhibitors: Validation (AID 493153; active = well fitted inhibition curve with a large enough effect in the main read-out, with a control signal flat, not every such curve was filed as active); settings: viability change: measured here: cytotoxicity max response
Outline: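 Luminescence from an ARE-firefly luciferase reporter in A549 cells gives Nrf2 inhibition; an earlier CellTiter-Fluor fluorescent read flags cytotoxicity. Cells in 5% FBS OPTI-MEM received compound dilution series for 18-24 h at 37°C.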

[22] = qHTS for Inhibitors of Cell Surface uPA Generation: Validation Assay (AID 493164); note: 0% is about no effect
Outline: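 RAW 264.7 cells (4000/well) were plated overnight, then exposed for 18 h at 37 C, 5% CO2 to compounds in a 7-point 1:5 titration (2.45 nM–38.3 uM final). Intracellular ATP was read by ATP-Lite luminescence.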

[23] = target: Galactokinase (Homo sapiens) (UniProt P51570); assay: qHTS Validation Assay for Inhibitors of Human Galactokinase (GALK) (AID 493189); note: 0% is about no effect
Outline: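 Enzyme activity is inferred from ATP consumption: human GALK phosphorylates galactose (100 uM) using 35 uM ATP for 1 h at room temperature, and luciferase-based Kinase-Glo Plus reports unconsumed ATP.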

[24] = Validation screen for small molecules that induce DNA re-replication in SW480 colon adenocarcinoma cells (AID 504364); note: 0% is about no effect
Outline: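 250 cells/well; compound pinned in; 48 hr, 37 C, 5% CO2; Hoechst added, 40 min; nuclear fluorescence imaged, 405 ex / 500-530 em; re-replication scored as increase in high-intensity nuclei.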

[25] = target: Phosphoglycerate kinase, glycosomal (Trypanosoma brucei brucei) (UniProt P07378); assay: qHTS Validation Assay to Find Inhibitors of Phosphoglycerate Kinase (AID 504547);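 note: control wells lack PGK and mark full inhibition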
Outline: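 Inhibition of the enzyme is judged by a Kinase-Glo Plus luminescent signal following a one-hour incubation at room temperature. Because 1,3-BPG is unstable, it is made in situ by GAPDH at 100nM final; no-PGK wells define the baseline.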

[26] = target: phosphoglycerate mutase (Leishmania major) (UniProt Q4Q090); assay: qHTS Validation Assay to Find Inhibitors of Phosphoglycerate Mutase (AID 504548); note: % is set by controls: 0 for no effect and ±100 for the full control effect
Outline: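 Luminescent end-point read-out via Kinase-GloPlus after a 10-minute development. Reaction: 1.25nM Leishmania major PGAM with substrate and compound, 45 minutes at room temperature in TEA buffer (pH 7.6) with MgCl2 and Tween-20.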

[27] = target: Ubiquitin carboxyl-terminal hydrolase 1 (Homo sapiens) (UniProt O94782); assay: Inhibitors of USP1/UAF1: Pilot qHTS (AID 504865);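 note: rhodamine fluorescence freed from ubiquitin-rhodamine substrate followed over time; top concentration of the series differs between compounds; % is set by controls: 0 for no effect and ±100 for the full control effect; nearly all actives have a fitted effect of over 35% in size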
Outline: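 Enzyme-free wells gave the negative control, while test wells held 1nM USP1/UAF1 preincubated with compound for 15 min at room temperature. Ub-Rho at 150nM final started the reaction, and fluorescence at 480/540 nm was recorded kinetically.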

[28] = target: Voltage-gated inwardly rectifying potassium channel KCNH2 (Homo sapiens) (UniProt Q12809); assay: qHTS Assay for Small Molecule Inhibitors of the Human hERG Channel Activity (AID 588834);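 note: potency is the fitted concentration of half-maximal effect; lower thallium flux fluorescence means stronger hERG block; nearly all actives have a fitted effect of over 50% in size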
Outline: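 Blockade is seen as reduced FluxOR thallium-flux fluorescence in U2OS cells expressing hERG from a BacMam construct, in Opti-MEM with 2% FCS. Concentration-response data fitted to the Hill equation for AC50.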

Methanococcus maripaludis chaperonin (MmCpn), sequence (Q6LX38 1-543): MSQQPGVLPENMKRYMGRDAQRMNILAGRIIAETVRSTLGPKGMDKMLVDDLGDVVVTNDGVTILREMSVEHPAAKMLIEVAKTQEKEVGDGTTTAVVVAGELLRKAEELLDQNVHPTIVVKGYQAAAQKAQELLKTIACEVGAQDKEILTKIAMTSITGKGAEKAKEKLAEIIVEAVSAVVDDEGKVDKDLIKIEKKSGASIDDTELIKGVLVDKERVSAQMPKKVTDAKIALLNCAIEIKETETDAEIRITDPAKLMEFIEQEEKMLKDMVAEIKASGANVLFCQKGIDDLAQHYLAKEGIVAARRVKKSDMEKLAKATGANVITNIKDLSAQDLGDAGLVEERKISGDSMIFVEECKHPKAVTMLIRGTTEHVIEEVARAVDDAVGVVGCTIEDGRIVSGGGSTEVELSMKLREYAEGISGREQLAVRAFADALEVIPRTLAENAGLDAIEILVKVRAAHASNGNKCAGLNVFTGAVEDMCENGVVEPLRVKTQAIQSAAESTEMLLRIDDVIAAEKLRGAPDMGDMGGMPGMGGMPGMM
Phosphoglycerate kinase, glycosomal (Trypanosoma brucei brucei), sequence (P07378 whole entry, looked up): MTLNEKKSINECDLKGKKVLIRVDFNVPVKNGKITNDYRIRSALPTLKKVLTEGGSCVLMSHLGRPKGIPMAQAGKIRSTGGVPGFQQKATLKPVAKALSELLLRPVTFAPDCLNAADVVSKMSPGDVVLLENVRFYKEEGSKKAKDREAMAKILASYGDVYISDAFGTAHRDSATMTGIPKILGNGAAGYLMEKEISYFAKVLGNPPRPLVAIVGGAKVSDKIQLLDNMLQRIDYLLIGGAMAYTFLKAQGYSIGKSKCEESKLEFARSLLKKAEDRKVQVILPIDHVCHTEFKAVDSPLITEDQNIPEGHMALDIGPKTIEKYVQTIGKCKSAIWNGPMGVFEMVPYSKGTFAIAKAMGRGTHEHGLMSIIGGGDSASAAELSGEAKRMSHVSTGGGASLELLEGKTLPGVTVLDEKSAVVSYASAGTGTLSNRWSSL
phosphoglycerate mutase (Leishmania major), sequence (Q4Q090 1-553): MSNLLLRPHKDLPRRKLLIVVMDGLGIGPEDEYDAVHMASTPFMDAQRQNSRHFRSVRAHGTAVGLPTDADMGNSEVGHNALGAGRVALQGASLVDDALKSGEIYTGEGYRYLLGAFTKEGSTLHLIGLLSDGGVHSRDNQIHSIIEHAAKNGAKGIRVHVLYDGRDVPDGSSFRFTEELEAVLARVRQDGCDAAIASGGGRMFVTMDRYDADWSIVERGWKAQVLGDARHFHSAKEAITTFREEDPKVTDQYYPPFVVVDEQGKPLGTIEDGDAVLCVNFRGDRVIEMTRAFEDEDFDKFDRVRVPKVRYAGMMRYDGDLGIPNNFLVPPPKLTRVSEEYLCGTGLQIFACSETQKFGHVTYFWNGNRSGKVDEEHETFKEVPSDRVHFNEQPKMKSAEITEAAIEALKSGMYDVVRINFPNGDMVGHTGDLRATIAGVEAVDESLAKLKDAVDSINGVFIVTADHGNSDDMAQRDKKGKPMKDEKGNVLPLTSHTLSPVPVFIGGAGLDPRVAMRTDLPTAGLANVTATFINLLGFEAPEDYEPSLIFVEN
Transient receptor potential cation channel subfamily V member 1 (Homo sapiens), sequence (Q8NER1 whole entry, looked up): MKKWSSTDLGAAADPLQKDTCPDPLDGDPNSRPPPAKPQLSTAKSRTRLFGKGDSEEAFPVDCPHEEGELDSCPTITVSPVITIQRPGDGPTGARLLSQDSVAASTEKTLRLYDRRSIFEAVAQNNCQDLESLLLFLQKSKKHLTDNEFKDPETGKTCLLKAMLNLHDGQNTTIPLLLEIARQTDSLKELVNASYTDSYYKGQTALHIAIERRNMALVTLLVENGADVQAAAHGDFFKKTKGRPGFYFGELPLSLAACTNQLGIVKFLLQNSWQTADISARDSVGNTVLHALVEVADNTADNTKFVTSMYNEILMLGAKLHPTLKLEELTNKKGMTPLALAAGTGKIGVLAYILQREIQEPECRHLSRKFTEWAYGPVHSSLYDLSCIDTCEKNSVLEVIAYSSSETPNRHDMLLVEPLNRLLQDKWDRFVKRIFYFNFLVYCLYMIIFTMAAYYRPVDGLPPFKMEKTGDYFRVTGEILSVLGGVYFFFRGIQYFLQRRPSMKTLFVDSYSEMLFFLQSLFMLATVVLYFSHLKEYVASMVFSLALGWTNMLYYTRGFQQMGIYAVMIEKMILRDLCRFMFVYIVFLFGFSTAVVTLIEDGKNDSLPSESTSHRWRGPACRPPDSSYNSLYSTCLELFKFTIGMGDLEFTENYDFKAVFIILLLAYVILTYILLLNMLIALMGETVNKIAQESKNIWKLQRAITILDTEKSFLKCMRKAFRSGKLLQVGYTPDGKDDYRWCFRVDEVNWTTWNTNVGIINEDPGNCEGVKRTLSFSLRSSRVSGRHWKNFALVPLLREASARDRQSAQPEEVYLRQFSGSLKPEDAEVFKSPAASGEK
Thyrotropin-releasing hormone receptor (Homo sapiens), sequence (P34981 whole entry, looked up): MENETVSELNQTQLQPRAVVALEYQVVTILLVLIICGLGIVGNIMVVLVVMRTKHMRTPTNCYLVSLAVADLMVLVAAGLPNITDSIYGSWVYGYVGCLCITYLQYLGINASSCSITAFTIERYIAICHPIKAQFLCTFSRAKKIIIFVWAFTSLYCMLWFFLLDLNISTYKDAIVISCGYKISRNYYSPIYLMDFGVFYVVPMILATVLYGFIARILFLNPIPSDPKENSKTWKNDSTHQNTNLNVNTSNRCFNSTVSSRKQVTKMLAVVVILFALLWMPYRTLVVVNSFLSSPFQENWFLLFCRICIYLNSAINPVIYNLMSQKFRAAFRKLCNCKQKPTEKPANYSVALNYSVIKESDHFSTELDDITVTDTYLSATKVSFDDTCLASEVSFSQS
Chromobox protein homolog 1 (Homo sapiens), sequence (P83916 whole entry, looked up): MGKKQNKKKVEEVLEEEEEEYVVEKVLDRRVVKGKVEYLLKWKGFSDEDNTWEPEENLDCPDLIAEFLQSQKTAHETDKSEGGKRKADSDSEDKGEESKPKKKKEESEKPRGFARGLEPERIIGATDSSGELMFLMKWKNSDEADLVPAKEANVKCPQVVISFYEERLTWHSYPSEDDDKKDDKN
Ubiquitin carboxyl-terminal hydrolase 1 (Homo sapiens), sequence (O94782 whole entry, looked up): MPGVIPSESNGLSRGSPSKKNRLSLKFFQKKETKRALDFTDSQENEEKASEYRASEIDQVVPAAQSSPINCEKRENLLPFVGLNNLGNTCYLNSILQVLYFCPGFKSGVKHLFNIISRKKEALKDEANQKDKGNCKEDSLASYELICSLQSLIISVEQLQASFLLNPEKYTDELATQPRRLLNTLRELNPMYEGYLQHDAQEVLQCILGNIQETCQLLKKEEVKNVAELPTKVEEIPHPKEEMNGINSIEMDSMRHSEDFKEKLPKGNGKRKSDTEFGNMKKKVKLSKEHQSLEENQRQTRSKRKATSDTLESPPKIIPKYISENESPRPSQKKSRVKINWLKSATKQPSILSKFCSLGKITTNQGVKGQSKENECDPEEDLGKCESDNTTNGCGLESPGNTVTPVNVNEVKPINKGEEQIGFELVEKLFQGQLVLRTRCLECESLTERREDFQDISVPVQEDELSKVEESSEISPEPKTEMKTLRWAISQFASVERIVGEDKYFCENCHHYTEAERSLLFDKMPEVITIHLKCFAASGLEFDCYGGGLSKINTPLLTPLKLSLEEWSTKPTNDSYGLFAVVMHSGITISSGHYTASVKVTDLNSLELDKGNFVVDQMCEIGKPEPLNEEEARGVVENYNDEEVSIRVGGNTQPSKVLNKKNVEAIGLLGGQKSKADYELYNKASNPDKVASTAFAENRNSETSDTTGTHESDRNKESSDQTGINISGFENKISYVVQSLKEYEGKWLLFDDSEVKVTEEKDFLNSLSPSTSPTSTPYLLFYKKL
Ubiquitin carboxyl-terminal hydrolase 2 (Homo sapiens), sequence (O75604 whole entry, looked up): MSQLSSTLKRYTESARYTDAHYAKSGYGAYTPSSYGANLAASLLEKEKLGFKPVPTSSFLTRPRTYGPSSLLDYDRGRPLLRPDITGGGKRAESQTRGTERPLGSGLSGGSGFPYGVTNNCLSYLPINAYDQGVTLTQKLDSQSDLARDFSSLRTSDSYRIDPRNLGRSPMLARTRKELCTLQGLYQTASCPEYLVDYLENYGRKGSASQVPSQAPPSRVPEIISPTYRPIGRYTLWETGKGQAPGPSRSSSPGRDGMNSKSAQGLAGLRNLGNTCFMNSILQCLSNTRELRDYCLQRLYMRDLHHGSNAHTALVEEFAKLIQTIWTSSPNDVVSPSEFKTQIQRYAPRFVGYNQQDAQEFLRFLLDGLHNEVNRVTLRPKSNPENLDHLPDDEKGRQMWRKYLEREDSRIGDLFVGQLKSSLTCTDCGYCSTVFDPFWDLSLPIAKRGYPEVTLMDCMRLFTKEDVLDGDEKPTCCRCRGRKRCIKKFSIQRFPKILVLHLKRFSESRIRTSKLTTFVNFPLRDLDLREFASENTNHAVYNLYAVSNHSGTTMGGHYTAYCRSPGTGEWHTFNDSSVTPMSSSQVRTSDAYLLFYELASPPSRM
Tumor susceptibility gene 101 protein (Homo sapiens), sequence (Q99816 whole entry, looked up, the tested form may be a part): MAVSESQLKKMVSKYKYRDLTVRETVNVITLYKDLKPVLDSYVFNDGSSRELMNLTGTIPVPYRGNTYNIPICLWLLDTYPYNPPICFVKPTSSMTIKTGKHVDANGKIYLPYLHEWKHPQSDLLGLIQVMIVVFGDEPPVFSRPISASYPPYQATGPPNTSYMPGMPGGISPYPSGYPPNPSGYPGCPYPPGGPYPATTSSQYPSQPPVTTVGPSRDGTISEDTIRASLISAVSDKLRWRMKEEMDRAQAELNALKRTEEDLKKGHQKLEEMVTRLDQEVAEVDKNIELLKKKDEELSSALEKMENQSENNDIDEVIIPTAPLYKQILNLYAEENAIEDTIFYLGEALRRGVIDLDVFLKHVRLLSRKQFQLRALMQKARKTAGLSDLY

Oc1cc2c(c(Cl)c1O)CCNCC2c1ccccc1 (centres undefined)
active: Potency [28] 2820 nM
inactive: outcome [1] | Potency [2] | Potency [3] | Potency [4] | outcome [5] | outcome [6] | Potency [7] | Potency [8] | Potency [9] | outcome [10] | outcome [11] | outcome [12] | Potency [13] | Potency [14] | outcome [15] | outcome [16] | outcome [17] | Potency [18] | Potency [19] | activation [20] 2.25% | outcome [21] | outcome [22] | outcome [23] | outcome [24] | Potency [25] | outcome [26] | Potency [27]
-3.92%: viability change [21]
